Sampled rows, rich in hits. Any-hit rate of the full collection: about 4.5%.
Beta apoptosis = blocks beta cell apoptosis | actives 0.8% (n = 300,000) | INS-1E cytokine-induced death, ATP luminescence, 48 h; percent of positive-control rescue, neutral wells zero | protection from apoptosis, % (test concentration not listed);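 active = Every replicate reaches about 75%, or at least half do and their mean reaches it too, limit read from the data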;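 note: 0% = cytokine-treated negative control wells and 100% = positive control rescue; higher means more ATP so stronger rescue from cytokine killing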
Jurkat NFkB inh = inhibitors of the PMA/ionomycin-induced NF-kB reporter in Jurkat cells | inhibition, % at 4 µM | PMA/ionomycin-induced NF-kB luciferase reporter, luminescence | actives 0.53% (n = 330,000); in the data active = inhibition above about 50%
CSC inhib = blocks cancer stem cells. cancer stem cell-like cells viability, luminescence. inhibition, % at 7.5 µM. actives 1.1% (n = 300,000). AID 2717; in the data active = inhibition above about 75%; tested in HMLE shEcad cells
Mdm2-MdmX inh = disrupts the human Mdm2-MdmX interaction. O15151+Q00987. SaOS-2 split-luciferase Mdm2/MdmX complementation, luminescence. inhibition, % at 8 µM. actives 3% (n = 330,000). AID 485346;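 active = inhibition of at least 50% at 8 µM in the primary screen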
Target sequence (O15151 whole entry, looked up): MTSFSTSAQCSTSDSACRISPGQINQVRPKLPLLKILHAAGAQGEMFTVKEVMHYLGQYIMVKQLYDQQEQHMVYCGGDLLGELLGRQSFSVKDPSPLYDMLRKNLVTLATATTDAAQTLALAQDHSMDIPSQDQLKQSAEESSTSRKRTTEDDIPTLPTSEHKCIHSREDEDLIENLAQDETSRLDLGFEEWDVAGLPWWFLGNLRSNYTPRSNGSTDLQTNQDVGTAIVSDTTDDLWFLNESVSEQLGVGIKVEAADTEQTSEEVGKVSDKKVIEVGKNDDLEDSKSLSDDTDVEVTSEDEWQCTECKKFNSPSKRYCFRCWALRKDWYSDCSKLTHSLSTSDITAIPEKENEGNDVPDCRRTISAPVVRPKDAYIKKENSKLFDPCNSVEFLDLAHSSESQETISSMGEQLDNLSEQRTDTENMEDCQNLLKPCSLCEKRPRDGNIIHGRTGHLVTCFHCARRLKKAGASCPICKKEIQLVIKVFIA
Target sequence (Q00987 whole entry, looked up): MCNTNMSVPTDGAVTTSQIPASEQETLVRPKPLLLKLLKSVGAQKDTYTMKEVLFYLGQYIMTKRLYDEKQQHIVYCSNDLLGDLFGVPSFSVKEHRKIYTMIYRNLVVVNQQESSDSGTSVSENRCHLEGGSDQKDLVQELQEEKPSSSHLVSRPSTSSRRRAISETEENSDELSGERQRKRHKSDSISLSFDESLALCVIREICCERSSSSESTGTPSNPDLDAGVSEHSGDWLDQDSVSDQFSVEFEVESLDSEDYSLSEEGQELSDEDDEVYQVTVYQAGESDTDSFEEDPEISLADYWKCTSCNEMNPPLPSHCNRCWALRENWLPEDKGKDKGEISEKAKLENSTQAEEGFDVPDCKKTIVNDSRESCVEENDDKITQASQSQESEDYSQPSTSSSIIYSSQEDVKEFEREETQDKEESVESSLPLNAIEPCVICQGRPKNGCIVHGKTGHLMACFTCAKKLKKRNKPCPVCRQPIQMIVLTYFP
697 NFkB inh = lowers PMA/ionomycin-induced NF-kB signal in 697 B cells; 697 B-cell NF-kB luciferase reporter, 16 h; AID 435022; inhibition, % at 4 µM; actives 0.33% (n = 330,000); in the data active = inhibition above about 35%
Gli-Sufu block = Gli-Sufu pathway antagonism | Sufu-KO-LIGHT fibroblasts, Gli luciferase reporter luminescence | actives 0.74% (n = 340,000) | inhibition, % at 5 µM;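 active = inhibition above about 55%, limit read from the data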;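 note: 0% = DMSO-treated cells and 100% = wells with medium but no cells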
Jurkat NFkB conf = lowers PMA/ionomycin-induced NF-kB signal in Jurkat cells; shares compounds with Jurkat NFkB inh; Jurkat NF-kB luciferase, 16 h; inhibition, % at 4 µM; actives 27% (n = 2,700); AID 435020;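 active = inhibition reaching about 45% at 4 µM in either replicate, limit read from the data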;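 note: plate controls were PMA/ionomycin stimulated DMSO wells for no effect and unstimulated DMSO wells for full effect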
697 NFkB conf = inhibitors of the PMA/ionomycin-induced NF-kB reporter in 697 B cells, retest; shares compounds with 697 NFkB inh; 697 B-cell NF-kB luciferase, 16 h; inhibition, % at 4 µM; actives 35% (n = 2,000); AID 449746; in the data active = inhibition mostly above about 28%, no sharp cut-off; inactive = mostly below about 22%
Mdm2-MdmX conf = confirmation of human Mdm2/MdmX interaction inhibitors. shares compounds with Mdm2-MdmX inh. Mdm2-MdmX binding, luminescent assay. inhibition, % at 8 µM. actives 55% (n = 10,000). AID 489028; in the data active = inhibition above about 40%
FLuc counter = inhibits full-length luciferase, flagging false Mdm2/MdmX hits. inhibition, % at 8 µM. shares compounds with Mdm2-MdmX inh. actives 77% (n = 6,200). SaOS-2 full-length luciferase counterscreen, luminescence;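 active = mean inhibition at 8 µM reaching about 37%, which flags the compound as non-specific, limit read from the data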;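 note: p53-null SaOS-2 cells with luciferase driven by a doxycycline-inducible promoter; compound on cells about two nights before reading with doxycycline added after day one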
* = called active by the depositor.

For O=C(N/N=C/c1ccc([N+](=O)[O-])o1)c1cc(-c2ccc(-c3ccccc3)cc2)nc2ccccc12 the results were Beta apoptosis 24.2, Jurkat NFkB inh -177.5, CSC inhib 77.7*, Mdm2-MdmX inh 63.8*, 697 NFkB inh inactive, Gli-Sufu block -70.2, Jurkat NFkB conf -84.6, 697 NFkB conf inactive, Mdm2-MdmX conf 57.2* and FLuc counter 83.7*.
Screening CCCCCn1c(=O)[nH]c2cc(C(=O)NC3CCN(Cc4ccccc4)CC3)ccc2c1=O returned Beta apoptosis 6.6, Jurkat NFkB inh 51.1*, CSC inhib 0.6, Mdm2-MdmX inh 92.0*, 697 NFkB inh -53.6, Gli-Sufu block 8.4, Jurkat NFkB conf 35.8 and Mdm2-MdmX conf 28.9.
For CCN(CC)c1ccc2nc3ccccc3[n+](CC)c2c1 the results were Beta apoptosis 98.9*, Jurkat NFkB inh 55.9*, CSC inhib 25.7, Mdm2-MdmX inh 53.5*, 697 NFkB inh 17.8, Gli-Sufu block 25.7, Jurkat NFkB conf 56.5* and Mdm2-MdmX conf 36.9.
For Cc1ccc(N=Cc2sc(O)c3ccccc23)cc1 the results were Beta apoptosis 2.0, Jurkat NFkB inh -197.2, CSC inhib 6.1, Mdm2-MdmX inh -261.6, 697 NFkB inh -257.0, Gli-Sufu block -53.9, Jurkat NFkB conf 13.8 and 697 NFkB conf -35.5.
`Cc1ccc(C(=O)Nc2ncc(C)s2)o1` gave Beta apoptosis -0.5, Jurkat NFkB inh -73.0, CSC inhib 8.1, Mdm2-MdmX inh -96.4, 697 NFkB inh -37.8 and Gli-Sufu block 10.6.
For O=C1/C(=C/c2ccc(N3CCOCC3)o2)SC(=Nc2ccccc2)N1CCc1c[nH]c2ccccc12 the results were Beta apoptosis 100.7*, Jurkat NFkB inh 90.7*, CSC inhib 85.0*, Mdm2-MdmX inh 99.7*, 697 NFkB inh -37.9, Gli-Sufu block 53.5, Jurkat NFkB conf 38.2, Mdm2-MdmX conf 98.5* and FLuc counter 4.0.
Cc1noc(C)c1CSc1nc2ccccc2c(=O)n1-c1ccccc1 was read as Beta apoptosis 29.1, Jurkat NFkB inh 54.4*, CSC inhib 6.1, Mdm2-MdmX inh 66.7*, 697 NFkB inh -5.6, Gli-Sufu block 19.7, Jurkat NFkB conf 45.1, Mdm2-MdmX conf 63.1* and FLuc counter 67.0*.
For Cc1c(C(=O)OC2CCCC2)[nH]c2c1C(=O)CC(c1ccco1)C2 (centres undefined) the results were Beta apoptosis 42.5, Jurkat NFkB inh 66.7*, CSC inhib 63.6, Mdm2-MdmX inh 68.0*, 697 NFkB inh -31.7, Gli-Sufu block 46.5, Jurkat NFkB conf 56.6*, Mdm2-MdmX conf 47.8* and FLuc counter 78.4*.
Cc1ccc(C2=NN(C(=O)CSc3nccn3C)C(c3ccco3)C2)cc1 (centres undefined) was read as Jurkat NFkB inh 62.6*, CSC inhib -4.2, Mdm2-MdmX inh 65.0*, 697 NFkB inh 7.7, Gli-Sufu block 12.0, Jurkat NFkB conf 20.5, Mdm2-MdmX conf 57.2* and FLuc counter 67.5*.
For Cc1ccc(-c2nc3cc(N)ccc3o2)cc1Br the results were Beta apoptosis 0.9, Jurkat NFkB inh -159.7, CSC inhib 23.4, Mdm2-MdmX inh -125.9, 697 NFkB inh -140.2, Gli-Sufu block -85.5 and Jurkat NFkB conf -88.0.
`Nc1[nH]n(-c2ccccc2)c(=O)c1N=Nc1ccc2c(c1)OCCO2` gave Beta apoptosis -2.8, Jurkat NFkB inh -194.0, CSC inhib 7.6, Mdm2-MdmX inh -156.8, 697 NFkB inh -311.7, Gli-Sufu block -127.8, Jurkat NFkB conf -100.2 and 697 NFkB conf -195.6.
Screening COc1cc(O)c2c(c1)OC(C)(C)CC2=O returned Beta apoptosis -7.3, Jurkat NFkB inh 3.5, CSC inhib -17.0, Mdm2-MdmX inh 3.8, 697 NFkB inh 6.1 and Gli-Sufu block 2.7.
For COc1ccccc1N1CCN(C(=O)C2c3ccccc3Oc3ccccc32)CC1 the results were Beta apoptosis 35.5, Jurkat NFkB inh 55.2*, CSC inhib 51.7, Mdm2-MdmX inh 64.3*, 697 NFkB inh -29.3, Gli-Sufu block 5.5, Jurkat NFkB conf 44.5, Mdm2-MdmX conf 56.0* and FLuc counter 88.8*.
For Cc1ccc2c(c1)Cc1nc3ccccc3nc1-2 the results were Beta apoptosis 2.0, Jurkat NFkB inh -188.5, CSC inhib 0.0, Mdm2-MdmX inh -68.3, 697 NFkB inh -262.3, Gli-Sufu block -33.3, Jurkat NFkB conf -81.4 and 697 NFkB conf -252.0.
CCOC(=O)CSc1nc2cc3c(cc2cc1C#N)OCCO3 was read as Beta apoptosis 0.2, Jurkat NFkB inh -173.5, CSC inhib -7.8, Mdm2-MdmX inh -15.3, 697 NFkB inh -355.5, Gli-Sufu block 17.1, Jurkat NFkB conf -101.0 and 697 NFkB conf -208.2.
Screening Cc1nn(C)c2ncc(C(=O)c3ccccc3O)cc12 returned Beta apoptosis -3.8, Jurkat NFkB inh -10.6, CSC inhib 3.1, Mdm2-MdmX inh 13.4, 697 NFkB inh 4.2 and Gli-Sufu block 1.5.
Cc1ccc(/C=N/NC(=O)c2cc(-c3cccnc3)nc3ccccc23)cc1 was read as Beta apoptosis 19.3, Jurkat NFkB inh 62.8*, CSC inhib 42.1, Mdm2-MdmX inh 53.9*, 697 NFkB inh -14.5, Gli-Sufu block -3.5, Jurkat NFkB conf 11.6, Mdm2-MdmX conf 40.5* and FLuc counter 48.2*.
Cc1cc(N2CCOCC2)nc2ccc(Cl)cc12 was read as Beta apoptosis -0.9, Jurkat NFkB inh -48.6, CSC inhib 4.2, Mdm2-MdmX inh -20.3, 697 NFkB inh -40.9 and Gli-Sufu block -41.9.
`CCOc1cccc(C(=O)Nc2ccc3ccccc3c2)c1` gave Beta apoptosis 3.3, Jurkat NFkB inh -185.0, CSC inhib 32.6, Mdm2-MdmX inh -165.0, 697 NFkB inh -449.2, Gli-Sufu block -112.6, Jurkat NFkB conf -144.9 and 697 NFkB conf -489.6.
C/C(=N\Nc1ccc(C(=O)O)cc1)c1ccc(Br)cc1 was read as Beta apoptosis -12.5, Jurkat NFkB inh -56.3, CSC inhib -6.0, Mdm2-MdmX inh -115.3, 697 NFkB inh -345.3, Gli-Sufu block -14.9 and 697 NFkB conf -300.5.
`CCC(CC)C(=O)OCC(=O)Nc1cccc([N+](=O)[O-])c1` gave Beta apoptosis -1.1, Jurkat NFkB inh -2.2, CSC inhib 0.6, Mdm2-MdmX inh 11.6, 697 NFkB inh 16.0 and Gli-Sufu block -10.6.

High-throughput results as filed in PubChem.
